# Screens from PubChem.
# A selection: hits, their analogues and other compounds. The true share with any hit is near 14%.
# FBPA Giardia inh – Giardia lamblia aldolase inhibition. A8B2U2. purified Giardia FBPA. hit rate 0.71% among 290,000. Potency, µM (series often up to 59.6 µM), actives largely listed as inhibitors. AID 2451; note: nearly all actives have a fitted effect of over 55% in size
#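 40 nM FBPA preincubated 10 min at RT with compound (up to 57.5 uM final), then substrate plus GAPDH/TPI/NAD/arsenate coupling and diaphorase/resazurin added. Fluorescence read after 20 min at RT, 525/598 nm.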
# NS1 inh – inhibitors of influenza NS1 protein function. Potency, µM (titrated, usually from 46.1 µM). hit rate 0.4% among 270,000; calls by dose curve; note: actives are rising curves; nearly all actives have a fitted effect of over 50% in size
#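 Recovery from NS1-induced slow growth read by OD600 in budding yeast switched to galactose assay medium (pH 6.0, -URA) at 1:100 dilution. Compound 23 nl per well; the matching strain lacking NS1 serves as control.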
# LmPK inhibitor – LmPK (Leishmania mexicana) enzyme inhibition. AID 1721. purified LmPK, Kinase-Glo ATP luminescence, 1 h. Potency, µM (titrated, usually from 57.5 µM), usual class: inhibitors. hit rate 0.37% among 290,000
# Target sequence (Q27686 whole entry, looked up): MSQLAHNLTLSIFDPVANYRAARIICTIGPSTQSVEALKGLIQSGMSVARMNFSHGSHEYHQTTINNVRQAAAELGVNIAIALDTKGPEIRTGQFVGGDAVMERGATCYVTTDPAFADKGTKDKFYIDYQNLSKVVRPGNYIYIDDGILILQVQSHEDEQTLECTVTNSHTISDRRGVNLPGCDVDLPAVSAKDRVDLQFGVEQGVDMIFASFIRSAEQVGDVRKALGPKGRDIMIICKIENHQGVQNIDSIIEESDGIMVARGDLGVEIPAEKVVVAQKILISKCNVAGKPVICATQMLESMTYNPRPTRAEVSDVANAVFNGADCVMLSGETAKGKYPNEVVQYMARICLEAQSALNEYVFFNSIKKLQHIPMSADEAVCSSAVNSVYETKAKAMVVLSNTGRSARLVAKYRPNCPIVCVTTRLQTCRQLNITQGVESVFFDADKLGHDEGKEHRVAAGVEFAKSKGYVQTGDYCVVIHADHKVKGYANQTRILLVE
#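 qHTS format; LmPK 0.1 nM; substrates PEP 0.5 mM and ADP 0.1 mM. One-hour room-temperature incubation, then coupled luciferase luminescence; 0.5 nM enzyme wells mark activation.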
# Cycloheximide cs – counter-screen hit for Shiga toxin inhibitors, cycloheximide; cell reporter, cycloheximide protein synthesis inhibition counterscreen; max response, %; hit rate 12% among 300,000; in the data active = max response mostly above about 13%, no sharp cut-off; inactive = mostly below about 14%; note: read at 38.3 µM for the half of the compounds with a filed dose
# Shiga toxin inh – Shiga toxin inhibition. inhibition, % at 38.7 µM. hit rate 9.2% among 290,000. Vero cells, Shiga toxin protein synthesis inhibition reporter; in the data active = inhibition mostly above about 28%, no sharp cut-off; inactive = mostly below about 43%
# Numbers stand for hits; i = inactive; ? = inconclusive; nt = no result given; + = active, no number; [ ] = dose if it differs, or a comment. Unless noted, calls come from the whole dose curve; as a rule, active = well fitted curve in the direction sought with a large enough effect; inconclusive = small, poorly fitted or top-dose-only effect, or another doubt; inactive = no such curve, though single readings can be large; an effect the other way counts as inactive or inconclusive.
SMILES,FBPA Giardia inh,NS1 inh,LmPK inhibitor,Cycloheximide cs,Shiga toxin inh
CN(CCO)c1c2c(nc3cc(-c4cccc(F)c4)nn13)CCCC2,i,i,i,42.1,i
CCOC(=O)C(C(=O)Nc1nc2ccccc2s1)C1CCCCC1 (stereo not given),i,i,i,i,i
O=C(c1ccc(F)cc1)C(Cc1ccccc1)N1CCCCC1 (stereo not given),i,i,i,34.6,69.2
COC(=O)c1cc(OC)c(OC)cc1NC(=O)c1ccc(Br)o1,nt,i,nt,nt,nt
O=C(CS(=O)c1ccc(C(F)(F)F)cc1[N+](=O)[O-])Oc1ccccc1 (stereo not given),?,i,i,25,i
O=C(OCC(=O)N1CCc2ccccc21)c1c2c(nc3ccccc13)CCCCC2,i,i,i,20,+
O=C(Nc1cccc(Cl)c1)N1CCCCCC1,i,i,i,14.9,i
CC1CCCC(C)N1CCCNC(=O)Cn1ncc2c3ccccc3n(C)c2c1=O (stereo not given),nt,i,i,i,i
Cc1ccccc1CN1CCN(Cc2cc(=O)c3ccccc3[nH]2)CC1CCO (stereo not given),i,i,i,i,i
COc1ccc(-c2oc3ccccc3c2C(=O)OCc2ccccc2OC)cc1,i,i,i,i,i
CCOc1ccc(CNC(=O)Nc2ccccc2)cc1,i,i,i,22,48
COC(=O)C1CCN(C(=O)/C=C/c2ccc3c(c2)OCO3)CC1,i,i,i,15,nt
COC(=O)c1sc(NC(=O)c2ccc(C)o2)nc1C,i,i,?,46.6,147.3
O=[As](O)(O)c1ccc(N=Nc2ccc(O)cc2)cc1,i,i,i,i,i
Cc1ccc(NC(=O)C(=O)NCCc2c[nH]c3ccccc23)c(C)c1,i,nt,i[11.5 µM],i,i
O=C(O)c1ccncc1.O=C(O)c1ccncc1.[NH2-].[NH2-].[Pt],nt,i,nt,nt,nt
COc1ccc(N2Cc3ccccc3C2=O)cc1,i,i,14µM,35,nt
NC(=O)c1sc2nc(-c3ccccc3)ccc2c1N,i,i,i,35,97
O=C(NCCC1=CCCCC1)c1ccc(F)cc1,i,i,i,39.1,+
Cc1nc(CS(=O)(=O)c2ccccn2)sc1C(=O)NNC(=O)c1ccccc1,i,i,i,i,i
Cc1ccc(NC2CCCCC2NS(=O)(=O)c2ccccc2)c(C)c1 (stereo not given),nt,i,i,i,i
Cc1ccc(O)c(NC(=O)c2ccc3c(c2)C(=O)N(Cc2ccco2)C3=O)c1,nt,i,i,i,i
C/C(=N/Nc1ccc([N+](=O)[O-])cc1)c1ccc(C)cc1C,i,nt,i,42,94
NS(=O)(=O)c1cc(C(=O)Nc2ccc3c(c2)CCC3)ccc1Cl,i,i,i,20,89
CC(C)(C)OC(=O)N1CCC(C(=O)NCC2CCCO2)CC1 (stereo not given),i,i,i,i,i
SMILES,FBPA Giardia inh,NS1 inh,LmPK inhibitor,Cycloheximide cs,Shiga toxin inh
Nc1cc(C(=O)c2ccccc2)ccc1N1CCOCC1,i,i,i,27,117
Cc1c(/C=C/C(=O)c2ccc(C(C)C)cc2)cnn1C,i,i,i,40,133
CCOC(=O)c1c(NC(=S)Nc2ccc(OCC)cc2)sc2c1CCN(C)C2,?,i,i,18,i
O=C(CNC(=O)c1ccccc1)NCC(O)c1ccc([N+](=O)[O-])cc1 (stereo not given),i,i,i,i,i
COC(=O)[C@@H]1C[C@H]2CC[C@H](O)C[C@H]2N1Cc1ccc(N2CCOCC2)cc1,i,nt,nt,nt,nt
O=C(COC(=O)Cc1ccc(-c2ccccc2)cc1)NCc1ccc(F)cc1,i,i,i,14.6,i
CCN1CCN(c2ccc(NC(=O)c3ccco3)cc2)CC1,nt,i,i,42,34
Cc1ccccc1-c1noc(-c2cccs2)n1,i,i,i,55.0,86.9
COc1ccccc1CCC(=O)Oc1ccccc1C#N,nt,i,i,i,i
CC(C)(C)c1cc(C(=O)C[n+]2ccc(C(=O)NCCCO)cc2)cc(C(C)(C)C)c1O,i,i,i,i,i
CC(C)(C)S(=O)(=O)c1cnc(N2CCCCC2)nc1N,i,i,i,19,i
CN1CCN(c2ncc3nc(-c4cn(C)c5ccccc45)c(=O)n(-c4ccccc4)c3n2)CC1,i,nt,nt,nt,nt
Cc1cc(OCc2cc(C(=O)N(C)CC3CCOCC3)no2)cc(C)c1Cl,i,i,i,35,46
C=CCN=C1S/C(=C\c2ccc(Cl)cc2)C(=O)N1CC=C,i,i,i,i,49.5
O=C(CCCC(=O)c1ccc(F)cc1)c1ccc(F)cc1,i,i,i,55,107
COc1ccc(Oc2ncc3nc(-c4cccs4)c(=O)n(Cc4cccs4)c3n2)cc1,i,nt,nt,nt,nt
O=C(COc1ccc([N+](=O)[O-])cc1)NCCC1=CCCCC1,i,i,i,i,i
Cc1ccc(C(=O)Nc2ccc(C(=O)O)cc2NC(=O)c2ccc(C)cc2)cc1,i,i,i,i,i
COc1ccccc1N=Nc1c(C)[nH][nH]c1=O,i,i,i,i,i
